rCAG binder: binds r(CAG) RNA repeats. r(CAG) RNA repeat, TO-PRO-1 dye displacement fluorescence. inhibition, % at 3 µM. 370,000 tested, 1.3% active. AID 651821;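 active = inhibition above the plate cutoff, the mean of all test compounds on that plate plus 3 SD, cut at about 35% in these data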;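 also: 0% = DMSO alone and 100% = 100 µM mitoxantrone as full dye displacement; higher means more dye released from RNA so lower well fluorescence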
MPTP block: blocks calcium-induced mitochondrial swelling. isolated mouse mitochondria, Ca2+ swelling absorbance, 30 min. inhibition, % at 10 µM. 360,000 tested, 1.4% active. AID 602449;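 active = inhibition of 50% or more, scaled per plate between neutral and stimulator controls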;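 also: 0% = DMSO wells given calcium and 100% = 1 mM EGTA wells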
FAS TE block: blocks the thioesterase domain of human fatty acid synthase | P49327 | recombinant FAS-TE, OMFH fluorogenic substrate, fluorescence endpoint | inhibition, % at 15 µM | 360,000 tested, 0.67% active;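 active = compounds whose normalised, plate-corrected inhibition of enzyme fluorescence in the single-dose primary screen is 50% or more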;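 also: 0% = DMSO with enzyme and 100% = substrate without enzyme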
GRIN3A LBD mod: modulates the human NR3A ligand-binding domain. NR3A LBD differential scanning fluorimetry, Tm shift; 0% = protein alone, 100% = glycine-bound protein. Tm shift relative to glycine control, % at 25 µM. 340,000 tested, 2.5% active. AID 1259313;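 active = melting temperature shift of at least 10% of the positive control shift, at one fixed dose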
Myeloid diff 2: compounds promoting myeloid differentiation. ER-HoxA9 myeloid progenitors, lysozyme-GFP differentiation, flow cytometry. calls only at 10 µM. 360,000 tested, 1% active. AID 624256;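 active = normalized GFP-positive differentiation at or above the plate's own cutoff, the solvent-only control mean plus 3 SD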;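 also: cells exposed to compound for four days before flow analysis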
Active calls of the source: *. Shown are actives, neighbours in structure and some others; about 5.7% of the full set was active somewhere.

For COC(=O)[C@H](Cc1ccccc1)NC(=O)Cn1cnc2c(NCc3ccccc3)ncnc21 the results were rCAG binder -2.3, MPTP block -0.7, FAS TE block -7.9, GRIN3A LBD mod 1.2 and Myeloid diff 2 inactive.
Screening COc1cc(OC)cc(C(=O)Oc2ccc(/C=N/Nc3nc4ccccc4s3)cc2OC)c1 returned rCAG binder 17.1, MPTP block 0.7, FAS TE block 22.9, GRIN3A LBD mod 18.0* and Myeloid diff 2 inactive.
CCCCOc1ccc(C(=O)NC2CCCCN(Cc3ccc(C)cc3)C2=O)cc1 (stereo not given) was read as rCAG binder 3.8.
For c1ccc(Nc2nc(-c3ccccc3)nc3ccccc23)cc1 the results were rCAG binder 16.0, MPTP block 0.8, FAS TE block 23.6, GRIN3A LBD mod 11.2* and Myeloid diff 2 inactive.
For CCn1cc(C(=O)NCCc2ccc(C)cc2)c(=O)c2cc(S(=O)(=O)N(C)C)ccc21 the results were rCAG binder -0.3 and GRIN3A LBD mod -1.7.
CCc1nnc(NS(=O)(=O)c2ccc(NCc3ccccc3O)cc2)s1 was read as rCAG binder 14.7, MPTP block -1.9, FAS TE block -1.7, GRIN3A LBD mod -1.0 and Myeloid diff 2 inactive.
For Cc1cc(C)n2nc(NCc3ccccc3)nc2n1 the results were rCAG binder -0.8, MPTP block 0.3, FAS TE block -7.1, GRIN3A LBD mod 1.1 and Myeloid diff 2 inactive.
CCN(CC)C(=N)/C(C#N)=N/Nc1ccc(C)cc1 was read as rCAG binder -1.5, MPTP block -0.5, FAS TE block -4.6, GRIN3A LBD mod 2.0 and Myeloid diff 2 inactive.
For O=C(Nc1ccccc1)c1ccc(-c2ccc(F)cc2)s1 the results were rCAG binder 0.5, MPTP block -2.0, FAS TE block -1.7, GRIN3A LBD mod 21.6* and Myeloid diff 2 inactive.
For CC1(c2nnc(-c3cccc(Cl)c3)o2)CC(c2ccccc2F)=NO1 (stereo not given) the results were rCAG binder -4.0, MPTP block 0.1, FAS TE block 16.9, GRIN3A LBD mod 12.9* and Myeloid diff 2 inactive.
`O=C1c2[nH]nc(-c3ccccc3)c2C(c2cccc(C(F)(F)F)c2)N1c1ccccc1` (stereo not given) gave rCAG binder 2.2.
For O=c1c2ccccc2nc(COc2ccccc2)n1/N=C/c1cc([N+](=O)[O-])ccc1O the results were rCAG binder 10.9, MPTP block 49.4, FAS TE block 13.0, GRIN3A LBD mod 22.0* and Myeloid diff 2 inactive.
For O=C(Cn1c(-c2cncs2)nc2ccccc21)N1CCOCC1 the results were rCAG binder 5.5.
For CC(C)(C)S(=O)(=O)/C(C#N)=C/c1cccn1S(=O)(=O)c1ccccc1 the results were rCAG binder 1.8, MPTP block 0.4, FAS TE block 11.7 and Myeloid diff 2 inactive.
Cn1c(=O)c2[nH]c(-c3ccccc3)c(O)c2n(C)c1=O was read as rCAG binder -52.0, MPTP block -1.8, FAS TE block -14.7, GRIN3A LBD mod 12.5* and Myeloid diff 2 inactive.
For COC(=O)c1ccc(NC(=O)c2snnc2-c2ccccc2)cc1 the results were rCAG binder -1.8, MPTP block 0.2, FAS TE block 10.0, GRIN3A LBD mod -2.2 and Myeloid diff 2 inactive.
For Cc1ccc(S(=O)(=O)N2[C@@H](c3ccc(Br)cc3)C(C(=O)O)=CC[C@H]2c2cccc(C)c2)cc1 the results were rCAG binder 4.9, MPTP block 0.8, FAS TE block 14.6, GRIN3A LBD mod -7.0 and Myeloid diff 2 inactive.
`O=C(NCc1ccccc1Cl)c1ccc(S(=O)(=O)Nc2cccc(C(F)(F)F)c2)cc1` gave rCAG binder 30.2, MPTP block 7.6, FAS TE block 13.8, GRIN3A LBD mod 24.7* and Myeloid diff 2 inactive.
Screening CC(=O)Nc1cccc(-c2csc(Nc3ccccn3)n2)c1 returned rCAG binder 11.8, MPTP block 0.5, FAS TE block 1.3, GRIN3A LBD mod 8.5 and Myeloid diff 2 inactive.
For CCOC(=O)N1CCN(S(=O)(=O)c2c(C(=O)N3CCCCC3)c(C)n(C)c2C)CC1 the results were rCAG binder -5.4, MPTP block -0.1, FAS TE block -4.2, GRIN3A LBD mod -2.2 and Myeloid diff 2 active.
Screening CN(C)CCCNc1nc2cc(-c3cnn(Cc4ccccc4)c3)sc2c(=O)n1C returned rCAG binder 9.1, MPTP block 0.4, FAS TE block -0.1 and Myeloid diff 2 inactive.
For COc1ccc2[nH]c3c(c2c1)CCN1C(=O)C(CC(=O)NCc2ccc(OC)c(OC)c2)C[C@H](C(=O)N2CCOCC2)[C@@]31CCC1CCCC1 (stereo not given in full) the results were rCAG binder 5.5, MPTP block 0.9, FAS TE block 43.2, GRIN3A LBD mod -2.5 and Myeloid diff 2 inactive.
CCC(CC)n1[nH]c(=O)cc1N was read as rCAG binder 2.1, MPTP block 1.6, FAS TE block -0.1, GRIN3A LBD mod 14.0* and Myeloid diff 2 inactive.
COc1ccc(C(=O)Nc2ccc(S(=O)(=O)N3CCCC3)cc2)cc1 was read as rCAG binder 2.8, MPTP block -0.6, FAS TE block 7.1, GRIN3A LBD mod 14.4* and Myeloid diff 2 inactive.
Screening CCOC(=O)c1c(C)[nH]c(C(=O)/C(C#N)=C/c2ccc(OCC)cc2)c1C returned rCAG binder 12.4, MPTP block 0.1, FAS TE block -13.7, GRIN3A LBD mod -6.3 and Myeloid diff 2 active.
`CC[n+]1ccccc1/C=C1\Sc2ccc(C)cc2N1C` gave rCAG binder 2.3, MPTP block 1.3, FAS TE block -6.3 and GRIN3A LBD mod 1.2.
Screening O=C(N/N=C/c1ccc[nH]1)c1c[nH]c2ccccc12 returned rCAG binder -0.3, MPTP block -0.8, FAS TE block -6.4, GRIN3A LBD mod 32.4* and Myeloid diff 2 inactive.
Screening COc1cc(/C=C2\COC/C(=C\c3ccc(O)c(OC)c3)C2=O)ccc1O returned rCAG binder 10.9, MPTP block 5.3, FAS TE block -0.6, GRIN3A LBD mod 25.7* and Myeloid diff 2 inconclusive.
Screening O=C(CCC(=O)OCC(=O)c1ccccc1)Nc1cccc(Cl)c1 returned rCAG binder -1.7, MPTP block -0.1, FAS TE block -5.8, GRIN3A LBD mod 23.7* and Myeloid diff 2 inactive.
COc1cc(C(=O)COC(=O)C2CCN(c3ccc(C(F)(F)F)cn3)CC2)ccc1OC(F)F was read as rCAG binder -0.5, MPTP block -0.7, FAS TE block 20.2, GRIN3A LBD mod 11.2* and Myeloid diff 2 inactive.
Screening c1ccc(CC(Nc2cccnc2)c2ccccc2)cc1 (stereo not given) returned rCAG binder -0.8.
For O=C1N2CCc3ccccc3C2CS(=O)(=O)N1CCc1ccccc1 (stereo not given) the results were rCAG binder -0.8.
COc1ccc(N=C2NC(=O)/C(=C\C=C\c3ccccc3)S2)cc1 was read as rCAG binder 6.2, MPTP block -0.2, FAS TE block 4.2, GRIN3A LBD mod 6.4 and Myeloid diff 2 inactive.
For Clc1cccc(NCc2cn3cccnc3n2)c1 the results were rCAG binder 1.0, MPTP block -2.9, FAS TE block -0.3, GRIN3A LBD mod 10.9* and Myeloid diff 2 inactive.
`c1ccc(Nc2nnc(SCc3cccc4ccccc34)s2)cc1` gave rCAG binder 11.5, MPTP block 2.3, FAS TE block 22.0, GRIN3A LBD mod 10.7* and Myeloid diff 2 inactive.
